For 5 compounds, composite z-score, z-score and composite Z-score results are on record in PubChem BioAssay.

SMILES strings stand for the structures. Calls of active or inactive are those of the source.

Test [1] has as its system Human papillomavirus type 1a protein E7 (residues 44-93). Nature of the test: HPV1a E7 fragment binders on microarrays, primary screen, biochemical, small-molecule microarray, residues 44-93, 635 nm fluorescence (AID 1108).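 Note: E7 fragment applied at 1 µg/mL in TBST for 1 h at 4 C; score combines spot fluorescence with its signal to noise ratio.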 The note with it: small-molecule microarray binding, fluorescence 635 nm; higher = more signal.
A short description of test [2]: modulators of HCV replicon luciferase signal, primary screen, HCV replication inhibitor project, Huh7 cells, luciferase reporter (AID 1109).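 Note: huh7 hepatoma cells harbouring a luciferase neomycin HCV replicon reporter; luciferase luminescence as measure of HCV replicon replication; test concentration not given here.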 The note with it: 48 h, higher = more signal.
The target of test [3] is Left-right determination factor 2 (Homo sapiens) (UniProt O00292). The test is described as follows: LEFTY2 binders on small-molecule microarrays, primary screen, biochemical, small-molecule microarray, 635 nm fluorescence scan (AID 1110). The note with it: LEFTY2 binding, higher = more signal.
For test [4], the target named is Calmodulin-1 (Homo sapiens) (UniProt P0DP23). Nature of the test: CALM1 binders on microarrays, EGTA buffer, profiling panel, biochemical, small-molecule microarray, Cy5-labelled CALM1 (AID 1111).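 Note: labelled calmodulin applied in Tris saline Tween buffer holding calcium plus EGTA and DTT.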 The note with it: Cy5-CALM1 binding fluorescence, higher = more signal.
Test [5] shares this target. The test is described as follows: calcium-bound CALM1 binders on microarrays, profiling panel, artefact control for SMM control-protein annotation, biochemical, small-molecule microarray, Cy5-labelled CALM1, plus calcium (AID 1112).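 Note: score merges spot fluorescence with signal to noise from triplicate slides.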 The note with it: Cy5-CALM1 binding fluorescence, higher = more signal.
The nature of test [6]: small-molecule microarray binders of probe aWnt5a, primary screen, biochemical, biotinylated probe, 635/667 nm fluorescence (AID 1113).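 Note: score merges 667 nm fluorescence intensity with signal-to-noise per printed feature.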 The note with it: higher = more signal.
A short description of test [7]: small-molecule microarray binders of probe aShh, primary screen, biochemical, biotinylated probe, 635/667 nm fluorescence (AID 1114).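 Note: probe is biotin-labelled aShh protein from a stem cell growth factor screen; measures binding of labelled protein to compounds printed on the slide; score merges feature fluorescence at 667 nm with signal-to-noise.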 The note with it: higher = more signal.
A short description of test [8]: small-molecule microarray binders of probe aNog, primary screen, biochemical, biotinylated probe, 635/667 nm fluorescence (AID 1115).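 Note: probe is biotinylated aNog protein used at 0.15 µg/mL for 1 h at 4 C; z-score combines 667 nm fluorescence of each spot with its signal to noise.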 The note with it: higher = more signal.
The target in test [9] is Torsin-1A-interacting protein 1 (Homo sapiens) (UniProt Q5JTV8). The test is described as follows: LAP1 binders from COS7 cell lysate, primary screen, small-molecule microarray, 635/667 nm fluorescence (AID 1116). The note with it: COS7-hLAP1 lysate binding, 635 nm fluorescence, higher = more signal.
For test [10], the target named is Alpha-bungarotoxin (Bungarus multicinctus) (UniProt P60615). The test is described as follows: alpha-bungarotoxin binders on microarray, profiling panel, artefact control for SMM control protein annotation, biochemical, small-molecule microarray, Alexa647 label, 635/667 nm fluorescence (AID 1117). The note with it: alpha-BTX-A647 binding fluorescence, higher = more signal.

For another test, the target named is Albumin (Bos taurus) (UniProt P02769). Nature of the test: bovine serum albumin binders on microarray, profiling panel, artefact control for SMM control protein annotation, biochemical, small-molecule microarray, Alexa647 label, 635/667 nm fluorescence (AID 1118).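 Note: score merges 667 nm emission intensity and signal-to-noise per printed compound spot.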 The note with it: BSA-A647 binding, fluorescence 635 nm, higher = more signal.
The nature of test [11]: small-molecule microarray binders of probe aXIP, primary screen, biochemical, NeuroSMM set, 635/667 nm fluorescence (AID 1119).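 Note: probe is the protein aXip251-270 applied at 1 µg/mL to compound-printed slides; binding of probe to printed compounds measured as 667 nm fluorescence plus signal to noise.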 The note with it: higher = more signal, called active from +8 up or from −8 down.
The nature of test [12]: small-molecule binders of probe aNOTCH3, primary screen, biochemical, small-molecule microarray, 635/667 nm fluorescence (AID 1120).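 Note: probe is a biotin-tagged antibody raised against NOTCH3 rather than NOTCH3 protein; score merges spot fluorescence near 667 nm with spot signal to noise.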 The note with it: higher = more signal.
The nature of test [13]: small-molecule binders of probe aNOTCH2, primary screen, biochemical, small-molecule microarray, 635/667 nm fluorescence (AID 1121).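 Note: score merges feature fluorescence read at 667 nm with its signal to noise.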 The note with it: higher = more signal.
For test [14], the target named is Carbonic anhydrase 2 (Homo sapiens) (UniProt P00918). Nature of the test: CAII small-molecule binders, profiling panel, biochemical, small-molecule microarray, Alexa647-labelled CAII (AID 1122). The note with it: CAII-A647 binding fluorescence, higher = more signal.
Test [15] is described as follows: COS7 lysate on small-molecule microarray, probe aHis, 635 nm (AID 1123).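 Note: z-score combines 667nm fluorescence intensity with signal-to-noise per printed compound spot.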 The note with it: COS7 cell lysate, fluorescence, higher = more signal.
The nature of test [16]: compound binding in COS7 lysate, probe aLAP1, primary screen, cell lysate, small-molecule microarray (AID 1124).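 Note: lysate comes from COS7 cells expressing LAP1 and is applied at 0.3 µg/mL; score merges spot fluorescence near 667 nm with signal-to-noise over triplicate slides.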 The note with it: probe aLAP1, fluorescence, higher = more signal.
Another test deals with Sam68 (KHDRBS1). The test is described as follows: Sam68 small-molecule binders, primary screen, biochemical, small-molecule microarray, 635 nm fluorescence (AID 1125).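 Note: score merges 667 nm channel intensity with signal to noise over triplicate slides.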 The note with it: small-molecule microarray binding, higher = more signal.
The subject of test [17] is Chordin-like protein 2 (CHRDL2). The test is described as follows: CHRDL2 small-molecule binders, primary screen, biochemical, small-molecule microarray, 635 nm fluorescence (AID 1126).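 Note: printed compound slides probed with Chrdl2 protein at 4 µg/mL for 1 h at 4 C; score merges 667 nm emission intensity with signal to noise over three replicate slides.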 The note with it: small-molecule microarray binding, fluorescence 635 nm; higher = more signal.
The target of test [18] is Concanavalin-A (Canavalia ensiformis) (UniProt P02866). Nature of the test: ConA small-molecule binders, primary screen, artefact control for SMM control protein annotation, biochemical, small-molecule microarray, Alexa647 label, 635 nm (AID 1127).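 Note: z combines 667 nm emission intensity with signal-to-noise across three replicate slides.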 The note with it: ConA-A647 binding fluorescence, higher = more signal.
Sequence of Concanavalin-A (Canavalia ensiformis) (P02866 whole entry, looked up): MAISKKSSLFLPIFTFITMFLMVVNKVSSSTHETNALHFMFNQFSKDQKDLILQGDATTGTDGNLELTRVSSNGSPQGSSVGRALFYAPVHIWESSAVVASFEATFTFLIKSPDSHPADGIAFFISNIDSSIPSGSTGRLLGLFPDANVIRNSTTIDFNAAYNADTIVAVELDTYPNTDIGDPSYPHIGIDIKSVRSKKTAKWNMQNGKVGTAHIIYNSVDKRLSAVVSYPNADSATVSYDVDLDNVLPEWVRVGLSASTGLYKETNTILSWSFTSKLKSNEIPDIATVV

Sequence of Alpha-bungarotoxin (Bungarus multicinctus) (P60615 whole entry, looked up): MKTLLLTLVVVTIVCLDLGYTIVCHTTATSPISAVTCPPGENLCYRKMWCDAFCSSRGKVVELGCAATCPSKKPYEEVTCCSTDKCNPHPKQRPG
Sequence of Left-right determination factor 2 (Homo sapiens) (O00292 whole entry, looked up): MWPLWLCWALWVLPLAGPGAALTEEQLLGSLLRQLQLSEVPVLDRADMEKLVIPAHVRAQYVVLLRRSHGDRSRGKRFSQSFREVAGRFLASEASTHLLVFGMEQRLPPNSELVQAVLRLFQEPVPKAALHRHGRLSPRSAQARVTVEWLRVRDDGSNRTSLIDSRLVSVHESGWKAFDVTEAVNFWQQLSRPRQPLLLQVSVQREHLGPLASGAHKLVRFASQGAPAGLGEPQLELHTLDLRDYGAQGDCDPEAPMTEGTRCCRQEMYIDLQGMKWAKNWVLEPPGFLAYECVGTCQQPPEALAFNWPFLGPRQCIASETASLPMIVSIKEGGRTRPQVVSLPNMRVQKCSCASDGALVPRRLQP
Sequence of Torsin-1A-interacting protein 1 (Homo sapiens) (Q5JTV8 whole entry, looked up): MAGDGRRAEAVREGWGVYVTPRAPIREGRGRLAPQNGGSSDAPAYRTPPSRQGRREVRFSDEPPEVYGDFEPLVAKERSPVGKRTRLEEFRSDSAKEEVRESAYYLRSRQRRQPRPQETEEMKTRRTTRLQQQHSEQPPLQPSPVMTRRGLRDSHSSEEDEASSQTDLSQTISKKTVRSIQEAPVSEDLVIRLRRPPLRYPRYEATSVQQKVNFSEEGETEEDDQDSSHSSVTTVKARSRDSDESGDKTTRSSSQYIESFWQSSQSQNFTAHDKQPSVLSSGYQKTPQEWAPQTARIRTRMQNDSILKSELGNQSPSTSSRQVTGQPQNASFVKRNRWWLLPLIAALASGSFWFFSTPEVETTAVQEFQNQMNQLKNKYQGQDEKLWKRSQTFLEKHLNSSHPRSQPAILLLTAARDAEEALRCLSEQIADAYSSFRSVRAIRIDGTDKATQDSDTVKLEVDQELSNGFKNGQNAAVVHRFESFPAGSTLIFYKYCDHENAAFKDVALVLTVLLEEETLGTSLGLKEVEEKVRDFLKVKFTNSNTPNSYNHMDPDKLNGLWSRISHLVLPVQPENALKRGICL
Sequence of Albumin (Bos taurus) (P02769 whole entry, looked up): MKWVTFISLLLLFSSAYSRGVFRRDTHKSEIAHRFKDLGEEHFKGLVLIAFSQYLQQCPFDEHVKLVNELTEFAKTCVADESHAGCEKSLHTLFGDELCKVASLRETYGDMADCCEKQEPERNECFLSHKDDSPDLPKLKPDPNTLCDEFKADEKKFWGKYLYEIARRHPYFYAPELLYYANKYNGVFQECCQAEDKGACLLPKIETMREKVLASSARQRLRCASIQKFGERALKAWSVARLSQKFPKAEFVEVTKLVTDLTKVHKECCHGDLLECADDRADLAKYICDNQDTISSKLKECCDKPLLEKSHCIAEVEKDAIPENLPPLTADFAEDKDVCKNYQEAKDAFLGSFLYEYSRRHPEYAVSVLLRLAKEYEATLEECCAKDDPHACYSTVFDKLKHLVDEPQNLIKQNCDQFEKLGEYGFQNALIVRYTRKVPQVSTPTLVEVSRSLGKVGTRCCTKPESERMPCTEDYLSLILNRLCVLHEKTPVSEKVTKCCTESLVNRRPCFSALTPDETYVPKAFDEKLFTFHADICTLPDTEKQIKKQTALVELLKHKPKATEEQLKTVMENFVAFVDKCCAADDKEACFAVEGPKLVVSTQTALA

Take `C=C(/C(=C/C[C@H](OC(=O)c1ccncc1)c1ccccc1OCCO)c1cnc2ccccc2c1)C(C)C`: the composite z-score in test [1] is 1.41; in [3], 1.05; in [4], 0.547; in [5], -0.558; in test [6], 0.0374; in test [7], 0.172. Also, the composite z-score in [8] was -0.0809; in test [9], 0.358; in test [10] it was 1.73; with Albumin (Bos taurus) it was 0.706; in test [12] it was 0.145; in [13], -0.126. Further, the composite z-score was found to be 0.566 in test [14]; 0.443 in test [15]; 0.0737 in [16]; 1.31 in the test on Sam68 (KHDRBS1); 1.18 in [17]; 1.19 in test [18]. In addition, in [2], the z-score was -2.63. In addition, in test [11], the composite Z-score was 0.0746 (inactive).

For the compound `CCOC(=O)C[C@H]1[C@H](OC(=O)c2ccc(-c3ccccc3)cc2)[C@@H](NC(=O)Cc2ccc(OC)cc2)c2cc(OCCCO)ccc2N1C(=O)Cc1ccc(OC)cc1`, the composite z-score is 0.102 in test [1]; -0.0069 in [3]; 0.655 in test [4]; 0.767 in [5]; -0.0114 in [6]; 0.0952 in test [7]. Further, the composite z-score in [8] was 0.0759; in [9], 0.456; in test [10], 0.913; with Albumin (Bos taurus), 0.793; in test [12] it was -0.0647; in test [13] it was -0.112. Moreover, the composite z-score in test [14] is -0.0866; in [15], 0.584; in [16] it was 0.234; with Sam68 (KHDRBS1), 0.496; in [17], -0.565; in [18] it was -0.0542. In test [2], this compound came in with a z-score of -0.261. Besides, the composite Z-score in [11] was -0.263 (inactive).

For the compound `COCCOC(=O)N1C(=O)[C@@]2(c3cc(C#CCC(C(=O)OC)C(=O)OC)ccc31)[C@H](c1ccc(O)cc1)N1[C@H](c3ccccc3)[C@H](c3ccccc3)OC(=O)[C@H]1[C@@H]2C(=O)NC[C@H](O)c1ccccc1`, the composite z-score in test [1] is 1.33; in [3] it was 0.485; in test [4], 1.91; in test [5], 0.67; in test [6], -0.0172; in test [7] it was -0.147. Moreover, the composite z-score in test [8] is -0.346; in [9] it was 1.06; in test [10], 0.353; in the test with Albumin (Bos taurus) it was 0.781; in [12], -0.196; in [13], -0.14. The composite z-score is 0.63 in test [14]; 2.2 in test [15]; 0.588 in test [16]; 0.296 with Sam68 (KHDRBS1); -0.282 in [17]; 1.07 in test [18]. In addition, the z-score in test [2] was -0.496. Moreover, in [11], the composite Z-score was 0.7 (inactive).

For `Cc1ccc(S[C@]2(C(=O)NCc3ccccc3)CC(=O)N(Cc3cc(C(F)(F)F)cc(C(F)(F)F)c3)[C@@H]2c2ccc(CO)cc2I)cc1`, the composite z-score in test [1] is -0.262; in test [3], -1.24; in test [4], -0.36; in [5], 0.585; in test [6] it was -0.228; in [7], -0.319. Further, the composite z-score in [8] is -0.216; in test [9], 0.0893; in test [10], -1.05; with Albumin (Bos taurus), -0.618; in test [12], -0.338; in test [13], -0.161. For the same compound, the composite z-score in test [14] was 0.699; in [15] it was 0.67; in test [16], 0.0779; in the test with Sam68 (KHDRBS1) it was -0.191; in [17], -1.77; in test [18], -1.54. This compound also registered a z-score in test [2] of -0.861. For the same compound, the composite Z-score in test [11] is -0.244 (inactive).

For `COC(=O)C(CC#Cc1ccc2c(c1)[C@]1(C(=O)N2)[C@H](C(=O)Nc2nc3ccccc3s2)[C@H]2C(=O)O[C@H](c3ccccc3)[C@H](c3ccccc3)N2[C@@H]1c1ccc(OCCO)cc1)C(=O)OC`, the composite z-score turned out to be 1.39 in test [1]; 0.768 in test [3]; 1.52 in test [4]; 0.326 in test [5]; 0.189 in [6]; 0.427 in test [7]. In addition, the composite z-score in test [8] was 1; in [9], 2.02; in [10] it was 1.62; in the test with Albumin (Bos taurus), 0.942; in test [12] it was 0.178; in [13] it was -0.0209. Further, the composite z-score in test [14] was 0.553; in test [15], 2.29; in [16] it was 1.04; in the test with Sam68 (KHDRBS1) it was 1.3; in test [17], 0.517; in test [18], 1.12. In test [2], this compound showed a z-score of -1.85. Moreover, the composite Z-score in test [11] is 0.0898 (inactive).
